Experimental data as given in PubChem BioAssay (NCATS).
Records with an inconclusive call do not appear. Values without a mark were called inactive. Active and inactive are the calls of the source. Calls follow the shape of the dose curve; as a rule, active = well fitted inhibition curve with a large enough effect; inconclusive = small, poorly fitted or top-dose-only effect; inactive = flat fitted curve, though single readings scatter.

These molecules were tested on Zika virus NS2B-NS3 protease (assay: Primary screen GU AMC qHTS for Zika virus inhibitors (AID 1347154;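 also: 0% = no-inhibitor control and -100% = no-enzyme control; nearly all actives have a fitted effect of over 70% in size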)). Settings: Zika NS2B-NS3 unlinked protease, AMC fluorogenic substrate; series mostly up to 54.1 µM; activity change, negative = inhibition: at the top concentration.
Summary of the method: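 Unlinked Zika NS2B hydrophilic domain/NS3 protease domain noncovalent complex (25 nM final) in 10 mM Tris-HCl pH 8.0, 0.01% Tween 20, with AMC peptide substrate. Fluorescence (ex 340, em 450 nm) change over 15 min, room temperature; percent inhibition fitted to 4-parameter Hill equation.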

Compound | activity change, negative = inhibition | Potency
N=C(N)N | 0.732% | 
Nc1ccc(C(=O)O)c(O)c1 | -3.63% | 
Cc1ccc(O)c(-n2nc3ccccc3n2)c1 | 4.96% | 
c1ccc(CCNc2nc(-c3ccccc3)cs2)cc1 | -11.5% | 
CCCCCCCC/C=C/C(=O)O | -1.61% | 
CCCCCCOc1ccccc1C(N)=O | -3.05% | 
S=c1[nH]c2ccccc2s1 | -3.33% [at 104 µM] | 
O=C1CN(/N=C/c2ccc([N+](=O)[O-])o2)C(=O)N1 | -8.24% | 
CC(C(=O)O)c1ccc(C(=O)c2ccccc2)s1 (configuration not stated) | -5.98% | 
Cc1cc(O)c2ccccc2c1O | -3.72% | 
O=c1[nH]c2cc(C(F)(F)F)ccc2n1-c1cc(C(F)(F)F)ccc1O | -11.3% | 
CCCCCC(O)c1cccc(OCc2ccc3ccccc3n2)c1 (configuration not stated) | 14.2% [at 6.83 µM] | 
Cc1ccc(C(=O)c2ccc(CC(=O)O)n2C)cc1 | -2.61% | 
O=C(O)/C=C\C(=O)O | -2.45% | 
CCCSc1ccc2nc(NC(=O)OC)[nH]c2c1 | -1.15% | 
CCCCCCCCCCCCCCCCCC(=O)O | -3.93% | 
COc1cc(/C=C/C(=O)CC(=O)/C=C/c2ccc(O)c(OC)c2)ccc1O | 11% | 
COC(=O)C1=C(C)NC(C)=C(C(=O)OCC(C)C)C1c1ccccc1[N+](=O)[O-] (configuration not stated) |  | inactive
Nc1ccc([N+](=O)[O-])cc1O | -11.5% [at 104 µM] | 
O=c1[nH]c2ccccc2n1CCCN1CCN(C(c2ccccc2)c2ccccc2)CC1 | -14.4% | 
C[N+]1(C)[C@@H]2CC(OC(=O)[C@H](CO)c3ccccc3)C[C@H]1[C@@H]1O[C@@H]12 (some centres not stated) | -3.98% | 
N#C/C(=C\c1ccc(O)c(O)c1)C(=O)NCc1ccccc1 | 15.3% | 
